From PubChem BioAssay (NCI)
Compounds without any hit were thinned out: in the full panel of roughly 79,000, 15% have a hit. A number with no mark means an inactive call. The source made the active and inactive calls. Cut-off read from the data, not from the text of the source: active = growth inhibition above about 70%; inactive = the rest.

What was measured:
[1] = NCI Yeast Anticancer Drug Screen. Data for the rad50 strain (AID 155);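 note: 0% = growth of vehicle-only cultures of the same strain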; conditions: S. cerevisiae rad50 strain growth inhibition, stronger effect = higher value
In short: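 Compounds were tested on a yeast strain with an engineered DNA damage repair alteration; the reported value is growth inhibition normalised to vehicle treatment.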

[2] = NCI Yeast Anticancer Drug Screen. Data for the mec2-1 strain (AID 157); conditions: S. cerevisiae mec2-1 strain, stronger effect = higher value
In short: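 Vehicle-treated cultures served as reference for growth inhibition of compound-exposed mec2-1 yeast.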

[3] = NCI Yeast Anticancer Drug Screen. Data for the sgs1 mgt1 strain (AID 161);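 note: 0% = growth of cultures given vehicle only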; conditions: S. cerevisiae sgs1 mgt1 strain, stronger effect = higher value
In short: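 Inhibition of yeast growth, normalised to vehicle-treated controls, is reported for a strain bearing genetic alterations in DNA damage repair.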

[4] = NCI Yeast Anticancer Drug Screen. Data for the cln2 rad14 strain (AID 165);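 note: 0% = growth equal to vehicle treated cultures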; conditions: S. cerevisiae cln2 rad14 strain, stronger effect = higher value
In short: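 Each compound was tested on cln2 rad14 yeast. Inhibition of growth was calculated against vehicle-exposed controls.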

[5] = NCI Yeast Anticancer Drug Screen. Data for the bub3 strain (AID 167); conditions: S. cerevisiae bub3 mutant strain, stronger effect = higher value
In short: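 Growth of a checkpoint-deficient yeast mutant is measured after compound exposure. Values represent inhibition relative to vehicle.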

[6] = NCI Yeast Anticancer Drug Screen. Data for the mlh1 rad18 strain (AID 175); conditions: S. cerevisiae mlh1 rad18 strain growth inhibition, stronger effect = higher value
In short: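 Vehicle-treated cultures served as the reference for growth inhibition in a yeast strain carrying DNA damage repair alterations exposed to each compound.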

[7] = at 5.0 µM (retest, dose inferred, filed as 0.5)
[8] = at 50.0 µM (retest, dose inferred, filed as 5.0)

Row | Compound | growth inhibition [1, 7] | growth inhibition [1, 8] | growth inhibition ([1]; at 50.0 µM) | growth inhibition [2, 7] | growth inhibition [2, 8] | growth inhibition ([2]; at 50.0 µM) | growth inhibition [3, 7] | growth inhibition [3, 8] | growth inhibition ([3]; at 50.0 µM) | growth inhibition [4, 7] [%] | growth inhibition [4, 8] | growth inhibition ([4]; at 50.0 µM) | growth inhibition [5, 7] | growth inhibition [5, 8] | growth inhibition ([5]; at 50.0 µM) | growth inhibition [6, 7] | growth inhibition [6, 8] | growth inhibition ([6]; at 50.0 µM)
1 | N#CCc1ccc2c(c1)Sc1ccccc1O2 | -159% | -54% | 90.5% (active) | -49% | -26% | 31.8% | -58% | -13% | 53% | -57 | -35% | -5.85% | -62% | -33% | 50.2% | -122% | -45% | 73.8% (active)
2 | NC(N)=Nc1ccc(N=C(N)N)cc1 | 3% | 2% | 92% (active) | 1% | -2% | 99.7% (active) | -1% | -3% | 17.1% | 1 | 1% | 60.8% | 3% | 3% | 99.2% (active) | 2% | 2% | 45.5%
3 | CCOC(=O)/C(C#N)=C/c1ccccc1Br | 11% | 18% | 50% | -19% | 3% | 20.4% | 7% | 13% | -0.75% | 39 | 17% | 3.6% | 31% | 20% | 1.2% | -9% | -4% | 6.6%
4 | CCOC(=O)C(=O)CC(=O)C(Br)C(Br)c1ccc(Cl)cc1 (stereo not given) | 78% (active) | 99% (active) | 99.5% (active) | 85% (active) | 99% (active) | 99.6% (active) | 97% (active) | 99% (active) | 99.4% (active) | 69 | 100% (active) | 99% (active) | 92% (active) | 99% (active) | 99.3% (active) | 90% (active) | 99% (active) | 99.5% (active)
5 | O=C(c1ccc(Br)cc1)C1N=NCC1c1ccccc1 (stereo not given) | 1% | 36% | -4.75% | 9% | 52% | 64.7% | 4% | -14% | 64.7% | 6 | 65% | 12.8% | 0% | 59% | 86.3% (active) | -4% | 64% | 80.2% (active)
6 | C/C(=N\NC(=S)N1CCC(O)CC1)c1ccccn1 | 14% | 93% (active) | 99% (active) | 14% | 94% (active) | 99.5% (active) | 40% | 99% (active) | 99.2% (active) | 16 | 95% (active) | 98.2% (active) | 39% | 97% (active) | 98.8% (active) | 28% | 98% (active) | 98.8% (active)
7 | CC[N+](C)(CC)CCC(=O)/C=C/c1ccccc1 | 15% | 54% | 87.5% (active) | 11% | 69% | 93% (active) | 5% | 55% | 88.6% (active) | 16 | 49% | 53.1% | 3% | 74% (active) | 76.5% (active) | 11% | 46% | -47.8%
8 | COc1ccc(N=C2C(=S)N(c3ccc(OC)cc3)/C(=N/S(=O)(=O)c3ccccc3)N2c2ccccc2)cc1 | 10% | 18% | 8.6% | 9% | 23% | -4.1% | -23% | 0% | 5.7% | -11 | 3% | 11.2% | -13% | 11% | 1.65% | 14% | 16% | 14%
9 | CCCNC(=O)c1cc2ccccc2cc1C(=O)OC | 59% | 90% (active) | 86% (active) | 48% | 90% (active) | 88.5% (active) | 51% | 95% (active) | 81.9% (active) | 49 | 74% (active) | 81.1% (active) | 68% | 94% (active) | 88.3% (active) | 65% | 94% (active) | 86.2% (active)
10 | Nc1cc(F)cc(F)c1[N+](=O)[O-] | 4% | 21% | 41% | 4% | 22% | 0.45% | 1% | 18% | 53.3% | -1 | 6% | -15.4% | -1% | 19% | -1.5% | 7% | 26% | 79.7% (active)
